AMA1 RON2 block – disrupts binding of P. falciparum AMA1 to RON2 | 360,000 tested, 0.2% active | Potency, µM (highest dose often 58.2 µM), without a hit: at the highest dose activity change, negative = inhibition, hits mostly inhibitors | AlphaScreen AMA1-biotinylated RON2 peptide binding | AID 720542;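 further: potency means the concentration at half of the fitted maximal effect; 0% = vehicle wells and -100% = peptide control; nearly all actives have a fitted effect of over 45% in size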
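AMA1 (3D7) with his tag at 25 nM final met compounds first, then biotinylated RON2 peptide at 25 nM; detection used donor plus acceptor beads, 10 µg/mL apiece, read by AlphaScreen after 30 min at room temperature.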
Cycloheximide cs – counter-screen for Shiga toxin inhibitors: cycloheximide protein synthesis inhibition; cell reporter, cycloheximide protein synthesis inhibition counterscreen; max response, %; 300,000 tested, 12% active; in the data active means max response mostly above about 13%, no sharp cut-off; inactive means mostly below about 14%; further: read at 38.3 µM for the half of the compounds with a filed dose; 0% is about no effect
SARS PLpro yeast – blocks SARS-CoV papain-like protease in a yeast assay; S. cerevisiae expressing SARS-CoV PLpro, growth rescue; AID 485353; 330,000 tested, 0.19% active; Potency, µM (highest dose often 32.9 µM), inactives show top-dose activity, positive = growth rescue, actives largely listed as activators; calls by dose curve; further: potency means the concentration at half of the fitted maximal effect; 0% is about no effect; nearly all actives have a fitted effect of over 55% in size
Pf growth 48h – inhibits P. falciparum growth in the first generation, 48 h; P. falciparum luciferase growth in erythrocytes, 48 h; Potency, µM (titrated, usually from 28.7 µM), for the others: at the top dose activity change, negative = inhibition, most hits filed as inhibitors; 310,000 tested, 5.9% active; AID 504832; further: potency means the concentration at half of the fitted maximal effect; on the % scale 0 is the no-effect control and ±100 the full control effect
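Parasite viability was followed by luminescence of a genomically integrated firefly luciferase. Cultures held 0.1% parasitemia at 2% hematocrit (final), incubated under 5% CO2 at 37 C.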
Shiga toxin inh – blocks Shiga toxin action in Vero cells; Vero cells, Shiga toxin protein synthesis inhibition reporter; inhibition, % at 38.7 µM; 290,000 tested, 9.2% active; in the data active means inhibition mostly above about 28%, no sharp cut-off; inactive means mostly below about 43%; further: 0% is about no effect
Pf growth 96h – P. falciparum growth inhibition at 96 hours; P. falciparum luciferase reporter growth, 96 h; Potency, µM (titrated, usually from 28.7 µM), without a hit: top-dose activity change, negative = inhibition, most hits filed as inhibitors; 320,000 tested, 6.9% active; AID 504834; further: potency means the concentration at half of the fitted maximal effect; on the % scale 0 is the no-effect control and ±100 the full control effect
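Two-generation exposure (96 h) targets delayed-death phenotype. Reporter parasites carrying integrated firefly luciferase, in red cells at 2% hematocrit and 0.05% parasitemia final, kept at 37 C, 5% CO2; luminescence loss indicates inhibition.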
Starred values were filed as active, the others as inactive; ? = inconclusive; nt = no result given; [ ] = dose if it differs, or a comment. The list is not random: actives were taken first. Their share in the collection is about 19%. Unless noted, the call rests on the fitted dose curve; in most records, active means well fitted curve in the direction sought with a large enough effect; inconclusive means small, poorly fitted or top-dose-only effect, or another doubt; inactive means no such curve, though single readings can be large; an effect the other way counts as inactive or inconclusive.

SMILES	AMA1 RON2 block	Cycloheximide cs	SARS PLpro yeast	Pf growth 48h	Shiga toxin inh	Pf growth 96h
COc1ccc(S(=O)(=O)NCC(c2ccc3c(c2)OCO3)N2CCOCC2)cc1 (centres undefined)	3%	nt	4%	9%	nt	51%
O=C(N/N=C/C1CC2CCC1C2)C1CC1 (centres undefined)	13%	7	3%	25%	-16	34%
O=C(Nc1ccc(N2CCOCC2)c(Cl)c1)c1cc2ccccc2o1	1%	39*	-46%	24%	71*	-29%
Cc1ccc(NC(=O)c2cc(S(=O)(=O)c3ccccc3)ccc2Cl)cc1	0%	10	-4%	-3%	61	nt
CC(C)(C)C(=O)OCc1nc(-c2ccc(F)cc2)cs1	4%	42*	0%	139%	92*	-3%
CSc1nncn1/N=C/c1ccc([N+](=O)[O-])cc1	10%	-3	-1%	-29%	33	0%
O=C(NS(=O)(=O)c1ccc(Cl)cc1)c1ccccc1	0%	-2	-5%	0%	-18	14%
CCCCOc1ccc(CC(=O)NO)cc1	28%	-1	12%	0.41µM*	0	0.23µM*
O=C(O)c1ccc(N/C(=N\S(=O)(=O)c2ccc(Cl)cc2)c2ccccc2)cc1	7%	-2	0%	36%	11	?
COCC(=O)N(C)C1(c2nnnn2CCOC(=O)Nc2cccc3ccccc23)CCCC1	-4%	2	-1%	5%	2	nt
COc1ccccc1Nc1ccc(C(=O)NC2CCCCC2)cn1	0%	19*	-5%	-17%	31*	?
CN1CCCCCC1C(=O)N1CCC(N2CCC(C(=O)N3CCOCC3)CC2)CC1 (centres undefined)	-9%	4	1%	-6%	20	?
O=C(COC(=O)c1cccc(S(=O)(=O)N2CCOCC2)c1)NCc1ccccc1	3%	nt	-7%	nt	nt	nt
Nc1nc(Cl)cc(N2CCC(c3cc(-c4ccc(Cl)cc4Cl)n[nH]3)CC2)n1	-22%	-3	-23%	?	-3	?
CCOC(=O)c1c(NC(=O)CN2C(=O)C(=O)N(C(C)C)C2=O)sc(C)c1CC	3%	nt	6%	?	nt	-9%
CC(C)CC1Nc2ncnc(N3CCN(c4ccccc4)CC3)c2N(Cc2ccccc2)C1=O (centres undefined)	1%	nt	5%	10µM*	nt	12µM*
CSc1ccccc1NC(=O)CN(c1cc(C)cc(C)c1)S(C)(=O)=O	-14%	-1	6%	-10%	13	nt
CCOc1ccc(CN(CC)C(=O)c2ccc3c(c2)[nH]c(=O)c(=O)n3CC)cc1OC	8%	2	0%	-32%	-21	-25%
CCOC(=O)c1nn(-c2ccc(F)cc2)cc1O	6%	52*	-4%	258%	115*	117%
O=C(Nc1cccnc1)Nc1ccc(Br)cc1Cl	8%	29*	-9%	?	56*	nt
COC(=O)c1cnn(-c2nc(-c3ccccc3)cs2)c1N	-1%	42*	-2%	85%	40*	76%
O=C(COc1ccc(S(=O)(=O)N2CCOCC2)cc1)NCCc1ccc(Cl)cc1	6%	nt	nt	nt	nt	nt
CN(C)S(=O)(=O)Oc1cccc(C(=O)Nc2ccc(Cl)cc2)c1	2%	45*	-4%	279%	153*	471%
Cc1ccc(Cl)cc1N1CCN(C(=O)C2CCN(S(=O)(=O)c3c(C)nn(C)c3C)CC2)CC1	-12%	13	6%	8.3µM*	-5	nt
COc1cc(NC(=O)c2ccc(S(=O)(=O)N(C)c3ccccc3)cc2)cc(OC)c1	-7%	nt	-7%	nt	nt	nt
SMILES	AMA1 RON2 block	Cycloheximide cs	SARS PLpro yeast	Pf growth 48h	Shiga toxin inh	Pf growth 96h
C[C@@]12CC(=O)NC1N(C(=O)c1cccc(C(F)(F)F)c1)C(c1ccccc1OC(=O)c1cccc(C(F)(F)F)c1)C2 (some centres undefined)	7%	-2	2%	nt	-4	9.3µM*
CC(C)(C)c1ccc(NC(=O)Nc2ccc(OCC(=O)N3CCOCC3)cc2)cc1	2%	35*	-4%	212%	93*	-38%
CCCOc1ccccc1/C=C(\C#N)C(=O)Nc1cccnc1	3%	34*	1%	35%	78*	63%
CC(=O)c1c(Nc2ccc3c(c2)OCCO3)oc(C)cc1=O	-2%	52*	3%	nt	118*	?
Cc1ccc(-c2noc(CCCc3ccccc3)n2)cc1	48%	31*	-3%	17%	62*	nt
O=C(NCCCN1CCOCC1)c1cc2ccccc2cc1O	-27%	nt	1%	?	nt	?
Cc1ccc(S(=O)(=O)N(C)CC(=O)O/N=C(\N)c2cccc(Br)c2)cc1	-5%	-2	14%	12%	-29	-2%
COc1ccc(OCC(=O)NNC(=O)C(=O)N2CCCC2)cc1	7%	27	-11%	6%	-14	21%
O=C(COc1ccccc1)NC1CCCCCCC1	0%	28*	?	36%	44*	-7%
COc1ccccc1/C=C/CN1CCCC(CO)(Cc2cccc(Cl)c2)C1 (centres undefined)	-17%	9	0%	?	47*	-2%
CCCCn1c(=O)c(CCC(=O)OCC(=O)NCc2ccc(OC)c(OC)c2)nc2ccccc21	-5%	-2	1%	-27%	-3	3%
Cc1cc(-c2nnc(SCC(=O)Nc3cccc(F)c3)n2N)n[nH]1	7%	17	-3%	-21%	12	?
O=CN(/C=C1\Sc2ccccc2C1=O)Cc1ccccc1	12%	40*	-8%	125%	67*	nt
O=C(NCc1ccccc1)c1cc(C2COCCN2C(=O)CCc2ccccc2)on1 (centres undefined)	2%	nt	nt	nt	nt	nt
CCOC(=O)C1(C)CCCN(C(=O)c2ccc3c(c2)OCO3)C1 (centres undefined)	0%	nt	nt	nt	nt	nt
CC(C)NC(=S)Nc1ccc(Oc2ccccc2)cc1	-8%	15	-31%	-22%	29*	3%
CCOC(=O)C1(C)CCN1C(=O)c1cc(F)ccc1C (centres undefined)	2%	nt	nt	nt	nt	nt
COCCN(CCOC)c1nc(-c2ccc(C)cc2)nc2ccccc12	17%	13*	-5%	0%	73*	?
CC(C)C[C@H](NC(=O)c1nc[nH]c1C(=O)NC(c1ccccc1)c1ccccc1)C(=O)OCc1ccccc1	103%	5	1%	3.7µM*	12	2.9µM*
COc1ccc2nc(NC(=O)CSC(C)C(=O)Nc3cc(C)on3)sc2c1 (centres undefined)	19%	nt	2%	-8%	nt	?
Cc1ccsc1C(=O)OCC(=O)N1CCc2ccccc2C1	-1%	45*	-12%	409%	115*	480%
CC1Cc2cc(S(=O)(=O)N3CCCCC3C)ccc2N1C(=O)C1CCC1 (centres undefined)	0%	2	-3%	?	-4	10µM*
